# Bioassay records (PubChem)
# This is a sample that favours compounds with a hit; in the whole collection about 10% have one here.
# G9a block = G9a (human) methyltransferase inhibition; Potency, µM (highest dose often 102 µM), inactives show top-dose activity, negative = inhibition, most hits filed as inhibitors; hit rate 8.8% among 350,000; Q96KQ7; G9a H3K9 monomethylation, AlphaScreen, 2 h; further: on the % scale 0 is the no-effect control and ±100 the full control effect; nearly all actives have a fitted effect of over 75% in size
#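 G9a (20 nM) was preincubated 15 min with compound, then reacted 2 h at room temperature with 500 nM biotin-H3K9 peptide and 20 µM SAM. Monomethyl-H3K9 detected by AlphaScreen using anti-H3K9me1 antibody.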
# HP1b chromo inh = inhibitors of HP1-beta chromodomain binding to methylated histone tails. Potency, µM (highest dose often 114 µM), without a hit: at the highest dose activity change, negative = inhibition, hits mostly inhibitors. P83916. AlphaScreen HP1-beta / biotin-H3K9me3 peptide binding. hit rate 0.56% among 390,000; further: nearly all actives have a fitted effect of over 70% in size
#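 Compound inhibition of the preformed complex between 50 nM HP1-beta and 50 nM biotinylated H3K9me3 peptide was read by AlphaScreen. Buffer was PBS pH 7.4 with 0.01% Tween-20. Incubations ran 30 min at room temperature, with 10 ug/mL donor/acceptor beads.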
# JMJD2A Tudor inh = blocks the human JMJD2A Tudor domain; O75164; Potency, µM (top dose mostly 114 µM), without a hit: at the top dose activity change, negative = inhibition, usual class: inhibitors; AlphaScreen JMJD2A-Tudor / H3K4me3 peptide binding; hit rate 4.4% among 390,000; further: on the % scale 0 is the no-effect control and ±100 the full control effect; nearly all actives have a fitted effect of over 50% in size
# GLS inh = blocks human kidney-isoform glutaminase activity; O94925; GLS enzymatic activity, qHTS titration; Potency, µM (highest dose often 45.5 µM), for inactives: top-dose activity change, negative = inhibition, actives largely listed as inhibitors; hit rate 0.21% among 410,000; AID 624170; further: on the % scale 0 is the no-effect control and ±100 the full control effect
# Target sequence (O94925 whole entry, looked up, canonical isoform): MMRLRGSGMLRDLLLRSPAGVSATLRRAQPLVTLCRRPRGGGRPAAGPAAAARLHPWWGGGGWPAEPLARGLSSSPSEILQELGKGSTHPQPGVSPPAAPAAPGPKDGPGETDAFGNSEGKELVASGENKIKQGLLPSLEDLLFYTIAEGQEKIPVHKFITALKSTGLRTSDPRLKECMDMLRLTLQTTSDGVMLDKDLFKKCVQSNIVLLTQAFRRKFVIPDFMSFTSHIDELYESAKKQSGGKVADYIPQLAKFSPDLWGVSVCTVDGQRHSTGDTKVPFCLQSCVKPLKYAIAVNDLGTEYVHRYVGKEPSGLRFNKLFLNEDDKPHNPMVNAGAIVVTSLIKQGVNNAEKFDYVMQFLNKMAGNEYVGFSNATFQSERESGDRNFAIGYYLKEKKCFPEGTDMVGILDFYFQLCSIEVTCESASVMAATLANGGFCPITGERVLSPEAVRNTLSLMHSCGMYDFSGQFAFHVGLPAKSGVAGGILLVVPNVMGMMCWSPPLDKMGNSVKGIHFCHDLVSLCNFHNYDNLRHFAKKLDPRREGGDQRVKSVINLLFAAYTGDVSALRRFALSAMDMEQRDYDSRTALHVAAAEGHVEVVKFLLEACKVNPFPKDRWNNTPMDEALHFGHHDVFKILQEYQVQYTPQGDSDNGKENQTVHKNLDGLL
#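 Enzyme dispensed in phosphate buffer (45 mM, pH 8.2, 0.02% Tween-20), compounds pinned in, then 1 mM L-glutamine solution and the glutamate oxidase–HRP–Amplex Red mix added; fluorescence read immediately and again after 30 min at room temperature.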
# BAZ2B block = BAZ2B (human) inhibition. AlphaScreen BAZ2B-H3K14Ac peptide displacement. hit rate 4.4% among 360,000. Potency, µM (highest dose often 114 µM), inactives show at the top dose activity change, negative = inhibition, actives largely listed as inhibitors. AID 504333. Q9UIF8; further: on the % scale 0 is the no-effect control and ±100 the full control effect; nearly all actives have a fitted effect of over 60% in size
#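 AlphaScreen displacement: compounds (up to 110uM) incubated 30 min at room temperature with a preformed 50 nM BAZ2B/50 nM biotinylated H3K14Ac peptide complex in PBS pH 7.4 with Tween-20. Donor and acceptor beads at 10 ug/mL final added, 20 min light-protected before reading.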
# L3MBTL1 block = blocks human L3MBTL1. AlphaScreen L3MBTL1–H3K9me1 peptide binding. Potency, µM (titrated, usually from 57.1 µM), for inactives: at the top dose activity, negative = inhibition, usual class: inhibitors. hit rate 0.66% among 230,000; further: on the % scale 0 is the no-effect control and ±100 the full control effect; nearly all actives have a fitted effect of over 60% in size
#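 AlphaScreen assay: L3MBTL1 (50 nM final) was preincubated 30 min at room temperature with biotinylated H3(1-15)K9me1 peptide (75 nM final), then 30 min with library compounds; streptavidin donor and nickel chelate acceptor beads (10 ug/mL final) added, 30 min dark.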
# * hit, by the source's call; ? = inconclusive; . = no result shown; ! = a repeat was not active; [ ] = remark or other dose. The call rests on the fitted dose curve; in most records, active means well fitted curve in the direction sought with a large enough effect; inconclusive means small, poorly fitted or top-dose-only effect, or another doubt; inactive means no such curve, though single readings can be large; an effect the other way counts as inactive or inconclusive. Potency means the concentration at half of the fitted maximal effect.
SMILES,G9a block,HP1b chromo inh,JMJD2A Tudor inh,GLS inh,BAZ2B block,L3MBTL1 block
CCOC(=O)N1CCN(C(=O)c2cnn(-c3cccc(F)c3)c2-n2cccc2)CC1,2%[59 µM],24%,-11%,1%,1%,.
Cc1cc(C(=O)CSc2nnc(N)s2)c(C)n1C1CC1,50µM*,22%,-19%,-1%,-11%,-11%
C=CCn1c(CNS(=O)(=O)c2ccc(F)cc2)n[nH]c1=S,23%[12.7 µM],51%,13µM*,-6%,-3%,.
Brc1ccc(-c2csc(N/N=C/c3ccco3)n2)cc1,?,11%,-32%,12%,8.9µM*,.
COCCCn1c(SCC(N)=O)nnc1-c1ccccc1,17%[59 µM],18%,-19%,2%,6%,8%
CC1CCN(S(=O)(=O)c2ccc3c(ccn3CC(=O)NCc3ccccc3F)c2)CC1,-24%[59 µM],43%,-14%,3%,-12%,.
COc1ccccc1Nc1ccc(NS(=O)(=O)c2ccc(C(C)=O)cc2)cc1,35µM*,?,40µM*,33%,?,.
COc1ccc(C2CC(O)(c3ccccc3)Oc3c(C)ccc(C(C)C)c32)cc1 (stereo not given),.,29%,-10%,.,.,.
COc1ccc(OC)c(NC(=O)CCn2cccc2)c1,?,-16%,-30%,8%,50µM*,-16%
COCCCn1c(-c2ccco2)nc2ccccc2c1=O,-1%[59 µM],37%,-8%,-5%,4%,-2%
Cn1c(SCC(=O)NNC(=S)Nc2ccccc2)nnc1-c1ccncc1,71µM*,.,.,.,24%,.
C#CCOCCOCCOCCNc1nc(N2CCN(C(=O)[C@H]([C@@H](C)O)n3cc(CCCCN)nn3)CC2)nc(N2CCN(C(=O)[C@H]([C@@H](C)CC)n3cc(CCCN=C(N)N)nn3)CC2)n1,50µM*,19%,-28%,-9%,?,-4%
COc1ccc(C2/C(=C(/O)c3ccc(F)cc3)C(=O)C(=O)N2CCCN(C)C)cc1 (stereo not given),.,18%,-7%,0%,.,.
CCN(CC)C(=O)c1sc2c(c1C)c(=O)n(-c1ccccc1)c(=O)n2CC(=O)Nc1ccc(C)cc1C,11%[59 µM],51%,-10%,6%,-3%,.
CN1C(=O)/C(=C/c2ccc(O)c([N+](=O)[O-])c2)N(C)C1=S,.,-35%,?,10%,22%,-11%
COc1ccc(NC(=O)CSc2nnc(N)s2)cc1,79µM*!,17%,-10%,0%,-2%,0%
Cc1ccc2[nH]c3c(=O)n(Cc4ccncc4)cnc3c2c1,-5%,32%,-11%,0%,50µM*,.
CCOc1ccc2c(c1)C(C)=CC(C)(C)N2,8.9µM*!,-7%,?,-7%,50µM*,-13%
COc1ccc(NC(=O)CSc2oc(-c3ccc(F)cc3)nc2S(=O)(=O)c2ccc(C)cc2)c(OC)c1,?,?,?,3%,-20%,.
CCn1ccc2cc(S(=O)(=O)N3CCCN(C(=O)Nc4ccc(C)c(F)c4)CC3)ccc21,-1%[59 µM],11%[57 µM],-19%,-8%,-16%,.
COc1ccc(/C=N/NC2=NCCCCC2)c(OC)c1,11µM*,27%,-11%,-20%,-17%,-1%
COc1ccc(-n2cc(C(=O)NCc3ccccc3)c3ccccc3c2=O)cc1,?,18%,?,-4%,-31%,.
CCCCOc1ccccc1NC(=O)CC1Sc2ccccc2NC1=O (stereo not given),15%[59 µM],36%,-1%,-7%,4%,.
CC1=CSC2=NC(=O)/C(=C\c3cccn3-c3ccc([N+](=O)[O-])cc3)C(=N)N12,-19%,84%,?,3%,10%,-7%
CCCCNc1c(-c2ccc(OC)c(SC3CCCCC3)c2)nc2ccc(C)cn12,.,21%,?,28%,.,-14%
SMILES,G9a block,HP1b chromo inh,JMJD2A Tudor inh,GLS inh,BAZ2B block,L3MBTL1 block
CCCc1ccc(OC(=O)CSc2nnc(-c3cccs3)o2)cc1,?,38%,-11%,-6%,-16%,.
N#C/C(=C\c1ccccc1)C(=O)Nc1cc(S(=O)(=O)N2CCOCC2)ccc1N1CCCC1,45µM*,-7%,-34%,-12%,-9%,-10%
COC(=O)c1ccc(CC(=O)c2ccc(O)cc2O)o1,22µM*,13%,-32%,17%,63µM*,-24%
Cc1ccc2c(C)c(C(=O)NCC(c3ccc(Cl)cc3)N3CCOCC3)oc2c1 (stereo not given),13µM*,1%,-25%,0%,?,.
COc1ccc(NC(=O)CSc2nc(-c3ccco3)nc3cc(=O)[nH]n23)cc1Cl,8%,-3%,45µM*,-18%,79µM*,.
CC(C)(C)C1CCc2c(sc3nnn(CCOc4ccccc4)c(=O)c23)C1 (stereo not given),20%[59 µM],58%,-18%,-5%,-13%,.
Cc1ccc(S(=O)(=O)N(CCc2ccccc2)CC(=O)Nc2cc(C)ccc2C)cc1,-27%[59 µM],23%,-19%,10%,1%,.
CCOc1ccc2nc(SCC(=O)N(CCOC)c3c(N)n(Cc4ccccc4)c(=O)[nH]c3=O)[nH]c2c1,10µM*,45%,6%,-4%,-4%,4%
Cc1sc(-c2ccccn2)nc1OC(=O)c1ccc(Cl)cc1,?,-3%,25µM*,6%,1%,10%
COC(=O)c1ccc(N2C(=O)CC(N3CCN(c4ccccc4)CC3)C2=O)cc1 (stereo not given),.,45%,-9%,1%,.,.
Cc1ccc(O)c(N=Cc2cc(Cc3ccccc3)cc([N+](=O)[O-])c2O)c1,?,?,40µM*,11µM*,10µM*,-20%
O=C(CN1CC(=O)Nc2ccccc21)Nc1ccc(F)c(F)c1,8.9µM*,51%,-5%,-16%,-1%,.
CCNC(=S)NNc1nncc2ccccc12,?,3%,?,?,-24%,-14%
Cc1ccc(NC(=O)CCS(=O)(=O)c2cc(Br)cc3c2N(C(=O)C2CC2)CC3)cc1,-12%[59 µM],24%,-5%,-14%,-9%,.
Cc1cccc(C)c1OCCOCCN1CCN(C)CC1,-42%[59 µM],25µM*!,13µM*!,9%,-29%,-2%
c1ccc(Nc2nc(-c3ccoc3)nc3ccccc23)cc1,8%[0.501 µM],.,.,.,.,.
CC(=O)NCCc1c(Cc2ccccc2)[nH]c2ccccc12,19%[59 µM],.,.,.,.,.
CN(C)Cc1nc(-c2cn(C)c3ccccc23)no1,19%[59 µM],.,.,.,.,.
N#Cc1c(Nc2ccccc2)s[nH]c1=O,13µM*,19%,-30%,36%,1%,.
